# Measured values from PubChem BioAssay (NCATS).
# Records with an inconclusive call do not appear. A call without a number means that no potency is given here. Calls of active or inactive are those of the source. Calls come from the whole dose curve; as a rule, active = well fitted curve in the direction sought with a large enough effect; inconclusive = small, poorly fitted or top-dose-only effect, or another doubt; inactive = no such curve, though single readings can be large; an effect the other way counts as inactive or inconclusive. Numbered stars: 1 amine (or outer) side, 2 acyl side, 3 side chain; on linkers, the order of the positions; unused ones are H or OH. Bridge positions count the residues as written; N and C are the ends. Square brackets hold non-standard residues; d marks the D form. Peptide text beside a SMILES is read from it. I, II: the chains in the order shown. Actinocin(9to1) = Cc1c2oc3c(C)ccc(C(=O)[*:1])c3nc-2c(C(=O)[*:2])c(N)c1=O; NMeV = CN[C@H](C(=O)O)C(C)C; Sar = CNCC(=O)O
# Legend:
# [1] = qHTS of pediatric cancer cell lines to identify multiple opportunities for drug repurposing: Confirmatory screen for BT-37 cells (AID 1347117);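 note: viability measured after 48 h of compound exposure; nearly all actives have a fitted effect of over 55% in size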
# Procedure, shortened: (§1)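 Cells (500-1,000/well) in growth media were settled 5 h at 37 degrees C, then given compounds for 48 h. Viability was read as CellTiter-Glo luminescence. Primary runs used MIPE at 11 points (0.78 nM-46 µM) and NPC at 8 points (0.59 nM-46 µM); follow-ups used 11 points.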
# [2] = qHTS of pediatric cancer cell lines to identify multiple opportunities for drug repurposing: Confirmatory screen for TC32 cells (AID 1347118);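 note: cells exposed to compound for 48 h before the read; nearly all actives have a fitted effect of over 65% in size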
# Procedure, shortened: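 TC32 cells, 500-1,000/well in growth medium, compound-treated 48 h at 37 °C; viability from CellTiter-Glo luminescence. Primary screen: MIPE 11-point (0.78 nM–46 µM final), NPC 8-point (0.59 nM–46 µM final); confirmatory at 11-point dilutions.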
# [3] = qHTS of pediatric cancer cell lines to identify multiple opportunities for drug repurposing: Confirmatory screen for MG 63 (6-TG R) cells (AID 1347119); note: nearly all actives have a fitted effect of over 55% in size
# Procedure, shortened: as §1
# [4] = qHTS of pediatric cancer cell lines to identify multiple opportunities for drug repurposing: Confirmatory screen for control Hh wild type fibroblast cells (AID 1347121); note: nearly all actives have a fitted effect of over 70% in size
# Procedure, shortened: as §1
# [5] = qHTS of pediatric cancer cell lines to identify multiple opportunities for drug repurposing: Confirmatory screen for U-2 OS cells (AID 1347122); note: nearly all actives have a fitted effect of over 65% in size
# Procedure, shortened: as §1
# [6] = qHTS of pediatric cancer cell lines to identify multiple opportunities for drug repurposing: Confirmatory screen for Rh41 cells (AID 1347123);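 note: 48 h compound exposure; nearly all actives have a fitted effect of over 60% in size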
# Procedure, shortened: as §1
# [7] = qHTS of pediatric cancer cell lines to identify multiple opportunities for drug repurposing: Confirmatory screen for RD cells (AID 1347124);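 note: cells exposed to compound for 48 h before viability readout; nearly all actives have a fitted effect of over 65% in size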
# Procedure, shortened: as §1
# [8] = qHTS of pediatric cancer cell lines to identify multiple opportunities for drug repurposing: Confirmatory screen for Rh30 cells (AID 1347126); note: nearly all actives have a fitted effect of over 55% in size
# Procedure, shortened: as §1
# [9] = qHTS of pediatric cancer cell lines to identify multiple opportunities for drug repurposing: Confirmatory screen for Saos-2 cells (AID 1347127); note: nearly all actives have a fitted effect of over 60% in size
# Procedure, shortened: as §1
# [10] = qHTS of pediatric cancer cell lines to identify multiple opportunities for drug repurposing: Confirmatory screen for OHS-50 cells (AID 1347128);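 note: compound exposure lasted 48 h at 37 degrees C; nearly all actives have a fitted effect of over 55% in size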
# Procedure, shortened: as §1
# Potency is the fitted concentration of half-maximal effect.
SMILES,Potency [1],Potency [2],Potency [3],Potency [4],Potency [5],Potency [6],Potency [7],Potency [8],Potency [9],Potency [10]
CCC(C(=O)OCCN(CC)CC)c1ccccc1 (stereo not given),inactive,10.4 µM (active),inactive,inactive,inactive,inactive,inactive,inactive,inactive,–
CC(=O)OCC(=O)[C@@]12N=C(C)O[C@@H]1C[C@H]1[C@@H]3CCC4=CC(=O)C=C[C@]4(C)[C@H]3[C@@H](O)C[C@@]12C,0.657 µM (active),0.369 µM (active),–,–,inactive,–,–,–,0.737 µM (active),1.31 µM (active)
CCCCCCC[N+](CC)(CC)CCCCc1ccc(Cl)cc1,5.22 µM (active),–,13.1 µM (active),9.27 µM (active),inactive,–,inactive,10.4 µM (active),11.7 µM (active),23.3 µM (active)
CC(=O)O[C@]1(C(C)=O)CC[C@H]2[C@@H]3C[C@H](C)C4=CC(=O)CC[C@]4(C)[C@H]3CC[C@@]21C,–,–,inactive,inactive,–,–,inactive,inactive,inactive,–
C[n+]1c2cc(N)ccc2cc2ccc(N)cc21 (tested in a mixture with another compound),0.827 µM (active),5.85 µM (active),14.7 µM (active),7.37 µM (active),16.5 µM (active),5.22 µM (active),0.657 µM (active),6.57 µM (active),–,9.27 µM (active)
C[C@]12C=CC(=O)C=C1CC[C@@H]1[C@@H]2[C@@H](O)C[C@@]2(C)[C@H]1CC[C@]2(O)C(=O)CO,inactive,26.1 µM (active),inactive,inactive,inactive,inactive,inactive,inactive,inactive,inactive
"Cc1c2oc3c(C)ccc(C(=O)N[C@@H]4C(=O)N[C@H](C(C)C)C(=O)N5CCC[C@H]5C(=O)N(C)CC(=O)N(C)[C@@H](C(C)C)C(=O)O[C@@H]4C)c3nc-2c(C(=O)N[C@@H]2C(=O)N[C@H](C(C)C)C(=O)N3CCC[C@H]3C(=O)N(C)CC(=O)N(C)[C@@H](C(C)C)C(=O)O[C@@H]2C)c(N)c1=O (I: T[dV]P[Sar][NMeV] / II: T[dV]P[Sar][NMeV]; ester I:1-I:C, II:1-II:C; linker I:N-II:N via Actinocin(9to1))",0.0023 µM (active),0.0093 µM (active),0.0329 µM (active),inactive,0.369 µM (active),0.0147 µM (active),–,inactive,–,0.0293 µM (active)
C[C@@H]1C[C@H]2[C@@H]3CCC4=CC(=O)C=C[C@]4(C)[C@@]3(F)[C@@H](O)C[C@]2(C)[C@H]1C(=O)CO,inactive,inactive,–,inactive,inactive,–,inactive,inactive,inactive,inactive
CC(=O)OCC(=O)[C@@]12OC(C)(C)O[C@@H]1C[C@H]1[C@@H]3C[C@H](F)C4=CC(=O)C=C[C@]4(C)[C@@]3(F)[C@@H](O)C[C@@]12C,–,inactive,inactive,–,inactive,inactive,inactive,inactive,–,–
CCCCC(CC)CN=C(N)NC(N)=NCCCCCCN=C(N)NC(N)=NCC(CC)CCCC (stereo not given),8.27 µM (active),8.27 µM (active),2.93 µM (active),2.93 µM (active),4.65 µM (active),7.37 µM (active),1.04 µM (active),1.47 µM (active),16.5 µM (active),13.1 µM (active)
C[C@@H]1C[C@H]2[C@@H]3C[C@H](F)C4=CC(=O)C(Cl)=C[C@]4(C)[C@@]3(F)[C@@H](O)C[C@]2(C)[C@@]1(O)C(=O)CO,–,–,–,–,inactive,inactive,–,–,–,–
C[C@]12C=CC(=O)C=C1[C@@H](F)C[C@@H]1[C@@H]2[C@@H](O)C[C@@]2(C)[C@H]1CC[C@]2(O)C(=O)CO,inactive,inactive,inactive,inactive,inactive,–,inactive,inactive,–,inactive
CC1(C)O[C@@H]2C[C@H]3[C@@H]4CCC5=CC(=O)CC[C@]5(C)[C@@]4(F)[C@@H](O)C[C@]3(C)[C@]2(C(=O)CCl)O1,inactive,inactive,–,inactive,inactive,–,inactive,inactive,inactive,inactive
NC(=O)CC[C@@H]1NC(=O)[C@H](Cc2ccccc2)NC(=O)[C@H](Cc2ccc(O)cc2)NC(=O)CCSSC[C@@H](C(=O)N2CCC[C@H]2C(=O)N[C@@H](CCCN=C(N)N)C(=O)NCC(N)=O)NC(=O)[C@H](CC(N)=O)NC1=O,inactive,inactive,–,inactive,inactive,inactive,–,inactive,inactive,inactive
CC(=O)Oc1ccc2c(c1)CC[C@@H]1[C@@H]2CC[C@]2(C)[C@@H](O)CC[C@@H]12,–,6.57 µM (active),–,inactive,–,inactive,inactive,inactive,–,inactive
C=C1C[C@H]2[C@@H]3C=C(C)C4=CC(=O)CC[C@]4(C)[C@H]3CC[C@]2(C)[C@@]1(OC(C)=O)C(C)=O,inactive,6.57 µM (active),inactive,inactive,–,–,inactive,inactive,inactive,inactive
OC[C@H]1O[C@@H](n2cnc3c(=S)nc[nH]c32)[C@H](O)[C@@H]1O,2.93 µM (active),2.33 µM (active),inactive,inactive,–,10.4 µM (active),inactive,–,4.65 µM (active),2.33 µM (active)
CCOc1ccc2nc3cc(N)ccc3c(N)c2c1,–,2.61 µM (active),inactive,–,0.585 µM (active),14.7 µM (active),–,–,–,inactive
CC(=O)[C@H]1CC[C@H]2[C@@H]3C[C@H](C)C4=CC(=O)CC[C@]4(C)[C@H]3[C@@H](O)C[C@]12C,–,–,–,inactive,0.329 µM (active),10.4 µM (active),inactive,inactive,–,–
COc1cccc2c1C(=O)c1c(O)c3c(c(O)c1C2=O)C[C@@](O)(C(=O)CO)C[C@@H]3O[C@H]1C[C@H](N)[C@H](O)[C@H](C)O1,0.657 µM (active),0.465 µM (active),5.85 µM (active),–,–,1.47 µM (active),5.22 µM (active),–,–,14.7 µM (active)

SMILES,Potency [1],Potency [2],Potency [3],Potency [4],Potency [5],Potency [6],Potency [7],Potency [8],Potency [9],Potency [10]
CC(=O)OCC(=O)[C@@]1(O)[C@H](C)C[C@H]2[C@@H]3CCC4=CC(=O)C=C[C@]4(C)[C@@]3(F)[C@@H](O)C[C@@]21C,–,18.5 µM (active),–,–,20.8 µM (active),–,–,–,–,–
CC(C)(C(=O)c1cccnc1)c1cccnc1,–,3.29 µM (active),inactive,inactive,inactive,inactive,inactive,inactive,–,inactive
COc1cc(C=C2CCC/C(=C\c3ccc(O)c(OC)c3)C2=O)ccc1O,5.85 µM (active),0.414 µM (active),20.8 µM (active),inactive,–,14.7 µM (active),9.27 µM (active),20.8 µM (active),11.7 µM (active),16.5 µM (active)
CC(=O)OCC(=O)[C@@]1(OC(C)=O)[C@@H](C)C[C@H]2[C@@H]3C[C@H](F)C4=CC(=O)C=C[C@]4(C)[C@@]3(F)[C@@H](O)C[C@@]21C,–,–,–,inactive,inactive,–,inactive,inactive,inactive,inactive
CC1(C)O[C@@H]2C[C@H]3[C@@H]4C[C@H](F)C5=CC(=O)CC[C@]5(C)[C@H]4[C@@H](O)C[C@]3(C)[C@]2(C(=O)CO)O1,inactive,–,inactive,inactive,inactive,inactive,inactive,–,inactive,inactive
CC(=O)OCC(=O)[C@@]1(O)CC[C@H]2[C@@H]3CCC4=CC(=O)C=C[C@]4(C)[C@H]3[C@@H](O)C[C@@]21C,–,inactive,inactive,inactive,inactive,inactive,inactive,inactive,–,inactive
CCCCC(=O)O[C@]1(C(=O)CO)CC[C@H]2[C@@H]3CCC4=CC(=O)CC[C@]4(C)[C@H]3[C@@H](O)C[C@@]21C,–,–,–,inactive,–,–,–,inactive,–,inactive
COCc1c(C(C)C)nc(C(C)C)c(/C=C/[C@@H](O)C[C@@H](O)CC(=O)O)c1-c1ccc(F)cc1,1.65 µM (active),0.928 µM (active),0.0369 µM (active),inactive,0.261 µM (active),2.33 µM (active),0.928 µM (active),0.414 µM (active),0.0657 µM (active),0.465 µM (active)
CN(C)C(=S)SC(=S)N(C)C,3.69 µM (active),3.69 µM (active),–,inactive,inactive,1.31 µM (active),–,4.14 µM (active),–,inactive
O=C(CCCN1CCC(O)(c2ccc(Br)cc2)CC1)c1ccc(F)cc1,–,2.61 µM (active),inactive,inactive,inactive,18.5 µM (active),–,–,inactive,–
CN(C)/N=N/c1nc[nH]c1C(N)=O,inactive,23.3 µM (active),0.369 µM (active),inactive,inactive,inactive,inactive,inactive,inactive,–
Oc1ccc(O)cc1,inactive,20.8 µM (active),inactive,inactive,inactive,–,inactive,inactive,inactive,inactive
C[C@]12CCC(=O)C=C1CC[C@H]1[C@@H]3CC[C@](O)(C(=O)CO)[C@@]3(C)C[C@H](O)[C@@]12F,inactive,–,inactive,inactive,inactive,inactive,inactive,–,inactive,inactive
C[C@@H]1CN(CCCn2c3ccccc3c3ccccc32)C[C@H](C)N1,–,–,inactive,–,inactive,16.5 µM (active),–,26.1 µM (active),–,–
CC(=O)Oc1ccc(C(c2ccc(OC(C)=O)cc2)c2ccccn2)cc1,–,6.57 µM (active),1.17 µM (active),inactive,inactive,inactive,inactive,inactive,inactive,–
NC(CO)(CO)CO,inactive,11.7 µM (active),inactive,inactive,inactive,inactive,inactive,–,inactive,inactive
C[C@H]1C[C@H]2[C@@H]3CCC4=CC(=O)C=C[C@]4(C)[C@@]3(Cl)[C@@H](O)C[C@]2(C)[C@@]1(O)C(=O)CO,inactive,inactive,inactive,inactive,inactive,–,inactive,inactive,inactive,inactive
COc1c(C)c2c(c(O)c1C/C=C(\C)CCC(=O)O)C(=O)OC2,–,–,–,–,1.85 µM (active),1.17 µM (active),–,1.31 µM (active),–,–
CCCC(=O)O[C@]1(C(=O)CO)CC[C@H]2[C@@H]3CCC4=CC(=O)CC[C@]4(C)[C@H]3[C@@H](O)C[C@@]21C,inactive,inactive,–,inactive,inactive,–,inactive,inactive,–,inactive
